Measured values reported in ChEMBL document CHEMBL1157539, “Thousands of chemical starting points for antimalarial lead identification” (Nature, 2010).

Tested on: Plasmodium falciparum
Assay: GSK_TCMDC: Inhibition of Plasmodium falciparum 3D7 in whole red blood cells, using parasite LDH activity as an index of growth. Test compounds present at 2uM
Type: functional

SMILES | Inhibition
O=C(Nc1cccnc1)c1cn(-c2ccccc2)nc1-c1cccs1 | 99%
O=c1ccc(CNc2nc(NCCc3ccccc3)nc3ccc(Cl)cc23)c[nH]1 | 99%
CCCCCCCN1CCC(NC(=O)Nc2ccnc3ccc(OC)cc23)C(C(=O)OCC)C1.O=C(O)C(=O)O (stereo not given) | 100%
COc1ccc(-c2nc3c4ccccc4c4ccc(I)cc4c3[nH]2)cc1 | 96%
COc1ccc(CCNc2nc(SCc3ccccc3Cl)nc3ccccc23)cc1OC | 94%
COc1ccc(NC(=O)CCNc2cc(C)nc(NCCOc3ccccc3)n2)cc1.O=C(O)C(F)(F)F | 96%
C[C@@H]([C@@H](CCCc1ccc(Cl)cc1)C(=O)N[C@H](C(=O)Nc1cccnc1)C(C)(C)C)N(O)C=O | 100%
Cc1cc(Nc2ccc3c(c2)CCC3)n2ncnc2n1 | 86%
COCc1nc(N)nc(N)c1-c1ccc(Cl)c(Cl)c1 | 84%
CCOC(=O)c1ccc(NC(=O)Nc2cccc(-c3cccc(-c4nc5ccccc5[nH]4)c3)c2)cc1 | 100%
C=CCn1c(Sc2ccc(C#N)c([N+](=O)[O-])c2)nnc1-c1cccc(Cl)c1 | 97%
c1ccc(CN2CCC(NCc3cccc(-c4cncc5ccccc45)c3)CC2)cc1 | 92%
CCOc1c(OC)ccc2c1CCN(CCN1CCC(CNC(=O)c3ccc(-c4ccc(C(F)(F)F)cc4)cc3)CC1)C2 | 100%
Cl.Nc1c2c(nc3ccc(NC(=O)c4ccc([N+](=O)[O-])cc4)cc13)CCCC2 | 100%
CCCC(CCC)n1ccc2c3c(N)nc(N)nc3ccc21.Cl | 98%
CCCNC(=O)C1Cc2cc(OC)c(OC)cc2C2(N1)C(=O)N(Cc1cccc(OC)c1)c1ccccc12 (stereo not given) | 91%
CCc1c[nH]c2c(N3CCCS3(=O)=O)cc(C(=O)N[C@@H](Cc3ccccc3)[C@H](O)CNC3CCCCC3)cc12.O=CO | 99%
Cc1ccc(CNC(=O)[C@H](Cc2ccccc2)Nc2cc(C)nc(Nc3ccccc3)n2)cc1.O=C(O)C(F)(F)F | 100%
NC(=O)c1cccc(C(=O)Nc2cccc(-c3cccc(-c4nc5ccccc5[nH]4)c3)c2)c1 | 100%
CCOc1ncccc1CN1CCC(N2CCc3cc(NC(=O)c4cc(C)on4)ccc32)C1 (stereo not given) | 89%

SMILES | Inhibition
CCCCCCOc1ccc(N2C(N)=NC(N)=NC2(C)C)cc1.Cl | 98%
CC(C(=O)NC1CCN(c2ccnc(Nc3ccc(F)cc3)n2)C1)c1ccc(Cl)cc1 (stereo not given) | 95%
Cc1ccc(NC(=O)c2ccc(N3CCC(c4ccccc4C)CC3)nc2)cc1.O=C(O)C(F)(F)F | 83%
Cc1cccc2nc(-c3ccc(-c4ccc(CN5CCN(CCN6CCOCC6)CC5)cc4)s3)[nH]c12.O=C(O)C(F)(F)F | 100%
Cc1cccc2nc(-c3ccc(-c4ccc(NC(=O)C(=O)c5cccn5C)cc4)cc3)[nH]c12 | 95%
O=C(O)C(F)(F)F.OCCN1CCN(Cc2ccc(-c3cccc(-c4nc5cc(C(F)(F)F)ccc5[nH]4)c3)cc2)CC1 | 99%
CCCc1cc(=O)[nH]c(-n2nc(C)cc2NC(=O)C(CC)c2ccccc2)n1 (stereo not given) | 94%
COc1ccc2c(c1)ncn2-c1cc(OCc2ccncc2Br)c(C(N)=O)s1 | 95%
O=C(C=Cc1ccc(Cl)c(Cl)c1)NCCCCCN1CCC(CCNC(=O)c2ccc3c(c2)OCO3)CC1 | 99%
CCCNCc1ccc(-c2ccc(CN(CCOC)C(=O)c3ccco3)cc2)nc1.O=C(O)C(F)(F)F | 91%
Cc1nc2nc(N)nc(N)c2c(C)c1Cc1cccc(C(F)(F)F)c1.Cl | 89%
CC(=O)Nc1cccc(C(=O)Nc2ccc(-c3cccc(-c4nc5cccc(C)c5[nH]4)c3)cc2)c1 | 100%
COc1cc(C)nc2ccc(NC(=O)COCC(=O)Nc3ccc4nc(C)cc(OC)c4c3)cc12 | 100%
Oc1ccc2[nH]c(-c3cccc(F)c3)nc2c1CN1CCCC1 | 100%
Cc1[nH]cnc1CSCCN/C(=N\C#N)NCCCCCCCCN/C(=N/C#N)NCCSCc1nc[nH]c1C | 81%
C=CCOC(=O)N1CCC(CNCc2ccc(-c3cccc(-c4nc5cccc(C)c5[nH]4)c3)cc2)C1.O=C(O)C(F)(F)F (stereo not given) | 100%
CCOC(=O)N1CCN(CCCNc2c3ccccc3nc3ccccc23)CC1.Cl | 90%
COc1cc(C=C(C2=NC(=O)CS2)c2nc3cccnc3n2C)ccc1O | 89%
CCN(CC)CCN(Cc1ccc(-c2ccc(C(F)(F)F)cc2)cc1)C(=O)Cn1c(CCc2cccc(F)c2F)cc(=O)c(C)c1C.O=C(O)C(O)C(O)C(=O)O | 97%
Clc1ccc2nnc(-c3c(Cl)cccc3Cl)n2n1 | 96%
